Eya2 phos inh – Eya2 (human) phosphatase inhibition. O00167. recombinant Eya2, OMFP fluorescence dephosphorylation (OMFP is methylfluorescein phosphate). Potency, µM (titrated, usually from 76.9 µM), for the others: top-dose activity, negative = inhibition, usual class: inhibitors. 330,000 tested, 0.006% active. AID 488837; note: potency is the fitted concentration of half-maximal effect
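Eya2 (0.2 uM) preincubated 10 min at ambient with compound, then OMFP substrate added at 50 uM; 10 min reaction in 50 mM HEPES pH 7.5, 50 mM NaCl, 5 uM MgCl2, 0.05% BSA, 1 mM DTT. Fluorescence read at Ex 485/Em 525 nm.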
L3MBTL1 block – inhibitors of human L3MBTL1. 230,000 tested, 0.66% active. Potency, µM (doses to about 57.1 µM), without a hit: top-dose activity, negative = inhibition, usual class: inhibitors. Q9Y468. AlphaScreen L3MBTL1–H3K9me1 peptide binding; note: potency is the fitted concentration of half-maximal effect; nearly all actives have a fitted effect of over 60% in size
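AlphaScreen assay: L3MBTL1 (50 nM final) was preincubated 30 min at room temperature with biotinylated H3(1-15)K9me1 peptide (75 nM final), then 30 min with library compounds; streptavidin donor and nickel chelate acceptor beads (10 ug/mL final) added, 30 min dark.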
CtBP-E1A inh – blocks the CtBP interaction with E1A | 340,000 tested, 0.49% active | AID 651724 | activity change, % (test concentration not listed) | AlphaScreen GST-E1A/His-CtBP binding, 1536-well; active compounds read low; in the data active = activity change below about -65%; inconclusive = mostly about -30% to -63%
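GST-E1A and His-tagged CtBP (125 nM each as 5X stock) were preincubated with pin-transferred compound for 2 h at 37 °C in the dark, then glutathione donor and nickel acceptor beads were added for 1 h before AlphaScreen reading.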
Six1-Eya2 inh – Six1/Eya2 interaction inhibition; Q15475+O00167; AlphaScreen GST-Six1/His-Eya2 binding, biochemical; active compounds read low; activity change, % (no concentration beside the values); 360,000 tested, 0.56% active; in the data active = activity change below about -65%; inconclusive = mostly about -30% to -63%
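AlphaScreen with GST-Six1 and His-Eya2 (5X mix: 250 nM and 500 nM), glutathione donor and nickel acceptor beads; buffer 50 mM Tris pH 8.0, 300 mM NaCl, 1 mM TCEP; 1 h at 37 C in the dark.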
uPA generation – blocks generation of uPA at the cell surface | cell surface uPA generation assay, qHTS | Potency, µM (top dose mostly 38.3 µM), without a hit: top-dose activity change, negative = inhibition, usual class: inhibitors | 330,000 tested, 0.31% active; active = well fitted inhibition curve with a large enough effect; inconclusive = small, poorly fitted or top-dose-only effect; inactive = no such curve, though single readings can be large or run the other way; tested in mouse RAW 264.7 cells; note: potency is the fitted concentration of half-maximal effect; nearly all actives have a fitted effect of over 55% in size
USP2a inh – blocks human ubiquitin-specific protease USP2a; O75604; USP2 core, Ub-CHOP2 coupled fluorogenic reporter, 485/531; Potency, µM (series often up to 38.3 µM), for inactives: at the highest dose activity change, negative = inhibition, hits mostly inhibitors; 330,000 tested, 0.01% active;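 note: potency is the fitted concentration of half-maximal effect; plate controls were DMSO wells for no effect and full inhibition by NEM control for full effect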
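Deubiquitinase activity read as fluorescence (485/531 nm) after Ub-CHOP2 cleavage activates the enterokinase reporter on its substrate; USP2 core 10nM, Ub-CHOP2 and substrate 25nM each, 30min compound preincubation then 60min RT; data normalized to NEM, curves fitted.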
* hit, by the source's call; ? = inconclusive; / = no result given; [ ] = dose if it differs, or a comment. A selection: hits, their analogues and other compounds. The true share with any hit is near 1.2%. Unless noted, calls come from the whole dose curve; as a rule, active = well fitted curve in the direction sought with a large enough effect; inconclusive = small, poorly fitted or top-dose-only effect, or another doubt; inactive = no such curve, though single readings can be large; an effect the other way counts as inactive or inconclusive. Unless noted, % is set by controls: 0 for no effect and ±100 for the full control effect.

SMILES	Eya2 phos inh	L3MBTL1 block	CtBP-E1A inh	Six1-Eya2 inh	uPA generation	USP2a inh
COC(=O)/C(=C\c1ccc([N+](=O)[O-])cc1)NC(=O)c1ccccc1	/	/	-91.4*	-24.9	-0.5%	/
O=C(/C=C/c1cc(Br)ccc1F)OCC(=O)N1CCOCC1	0.2%	-1.7%	-81.5*	-24.0	-1.8%	2.7%
N#C/C(N=Nc1ccccc1O)=N\Nc1ccccc1O	-28.4%	?	-82.2*	-69.6*	?	-11.6%
CCOc1cc(C(=O)OC(C)C(=O)Nc2ncc(Cl)cc2Cl)ccc1OCC(=O)N1CCOCC1 (centres undefined)	6.7%	-2.7%	/	17.7	8.91µM*	-5.5%
C=CCn1nc([N+](=O)[O-])nc1Sc1cccc2cccnc12	1.0%	28.2µM*	-95.3*	-94.4*	-9.3%	-0.1%
CSc1ccc(CNC(=O)C2CCC(=O)N(CC3CCCCC3)C2)cc1 (centres undefined)	/	/	-6.9	-11.0	/	/
COc1ccc(NC(=O)c2cccc(N3C(=O)c4cccc([N+](=O)[O-])c4C3=O)c2)cc1	14.0%	/	-2.7	-0.3	?	1.9%
O=C1NC[C@@H](CCCCN2CCN(CCc3ccccc3)C(=O)C2=O)N(CCc2ccc(O)cc2)C1=O	/	/	-10.7	-18.5	/	/
O=C(CNC(=O)c1n[nH]c2ccccc12)Nc1ccc(F)c(F)c1F	-1.6%	-2.8%	5.0	1.2	10.6%	2.7%
O=C(CN1CC(=O)Oc2ccccc21)OCC(=O)c1ccccc1	-13.9%	/	-92.1*	-90.8*	?	3.4%
Oc1c(CN2CCc3ccccc3C2)cc(Cl)c2cccnc12	1.2%	/	-89.0*	-92.9*	?	-9.0%
O=C(N/N=C/c1ccc(F)cc1)c1cc(-c2ccccn2)nc2ccccc12	10.5%	1.2%	6.2	-1.9	?	0.2%
Cc1ccc(NC(=O)/C(=C\c2ccc([N+](=O)[O-])cc2)NC(=O)c2ccccc2)cc1	1.8%	1.8%	2.2	-2.7	1.9%	0.2%
c1cc(-c2cc3cc(N4CCOCC4)ccc3o2)cs1	/	/	-3.7	1.9	?	/
CCn1cc(C(=O)NCCCOC(C)C)c(=O)c2cc(S(=O)(=O)N3CCC(C)CC3)ccc21	-4.5%	/	/	1.3	-4.9%	1.0%
Cc1csc(NC(=O)CSc2ccc(-c3ccccn3)nn2)n1	-1.7%	/	/	-85.9*	-28.9%	4.4%
CCOCCCn1c(SCC(=O)NC2CCCCC2)nc2ccccc2c1=O	/	/	4.1	4.2	/	/
O=C(Oc1cccc2cccnc12)c1cccc(-n2cnnn2)c1	-26.1%	19.9%[11.4 µM]	-8.8	-12.7	0.3%	0.1%
Nc1nonc1-n1nnc(C(=O)N/N=C/c2ccc(Cl)cc2Cl)c1CN1CCOCC1	-8.0%	/	0.8	-7.4	-3.9%	1.0%
CC(=O)Nc1ccc(C(=O)Nc2nc(-c3cccnc3)cs2)cc1	24.7%	7.2%	-12.5	-5.9	1.7%	10.6%
O=C(COC(=O)c1ccc([N+](=O)[O-])s1)c1ccc[nH]1	2.0%	-85.0%	-2.1	-0.6	-0.6%	2.1%
O=C(Nc1cccc(C(F)(F)F)c1)c1cc[n+]([O-])cc1	-7.1%	/	5.4	7.5	-4.3%	0.2%
CN(Cc1cc([N+](=O)[O-])c2cccnc2c1O)C1CCCCC1	0.3%	-0.8%	/	/	/	-0.3%
CCOC(=O)N1CCN(CCCc2ccccc2)CC1	-8.5%	-1.5%	-4.4	0.1	-1.4%	0.2%
CCCCc1c(-c2ccc(F)cc2)ncn1CCc1ccccc1OC	/	/	-8.4	-15.4	/	/
SMILES	Eya2 phos inh	L3MBTL1 block	CtBP-E1A inh	Six1-Eya2 inh	uPA generation	USP2a inh
COc1ccc(/C=C2\C(=O)N(c3c(Cl)cc(Cl)cc3Cl)N=C2NC(=O)c2cccc([N+](=O)[O-])c2)cc1	-1.5%	-14.4%	-1.8	-78.9*	9.9%	-1.9%
O=C(N/C(=C/c1ccc(Br)cc1)C(=O)N1CCCC1=O)c1ccco1	-1.0%	-17.3%	-93.3*	-10.4	?	-0.5%
COc1ccccc1/C=C/C(=O)NCc1cccnc1	0.1%	-9.6%[2.29 µM]	-12.7	1.1	?	3.3%
COc1cccc(C(=O)Nc2nnc(SCC(=O)Nc3ccc(NC(C)=O)cc3)s2)c1	7.0%	/	-18.4	-20.2	2µM*	1.0%
CC(=O)Nc1ccc(S(=O)(=O)NC2=C(N3CCN(c4ccc(F)cc4)CC3)C(=O)c3ccccc3C2=O)cc1	3.6%	/	-78.2*	-79.5*	-7.2%	-0.2%
CC(=O)N1N=C(c2ccccc2OC(=O)/C=C/c2ccccc2)CC1c1ccccc1 (centres undefined)	14.0%	/	-79.9*	?	-2.4%	-0.4%
Oc1c(Cl)cc(CN2CCOCC2)c2cccnc12	-8.0%	?	/	-89.5*	?	0.6%
Cc1ccc(O)c(N=NC2=C(O)CC(C)(C)CC2=O)c1	-4.5%	28.2µM*	-3.5	-90.3*	-11.3%	-0.6%
CCCCn1c(/C=N/Nc2nc3ccccc3[nH]2)nc2ccccc21	0.6%	?	-3.2	-22.7	-3.1%	4.2%
CC(=O)/C(=N/Nc1ccccc1[N+](=O)[O-])N1CCCc2ccccc21	-4.1%	?	-74.5*	-74.3*	0.1%	-4.9%
Oc1ccc(CNc2ccccc2)c2cccnc12	-1.0%	?	-93.6*	-89.3*	-7.1%	-0.8%
CN1CCC(N2CCN(C3CN(Cc4cn(Cc5ccc(C(F)(F)F)cc5)nn4)S(=O)(=O)C3)CC2)CC1 (centres undefined)	/	/	4.6	0.4	/	/
CC(=O)C1N=NCC1c1ccccc1 (centres undefined)	/	/	9.1	0.7	4.4%	/
CCOc1ccc(/C=N/NC(=O)C(O)c2ccccc2)c(O)c1 (centres undefined)	1.5%	4.7%	-84.7*	?	-10.7%	-0.7%
COc1ccc(NC(=O)Nc2ccc3c(c2)C(=O)N([C@H](C)CO)C[C@H](C)[C@@H](CN(C)C(=O)Nc2ccccc2)O3)cc1	6.4%	0.1%	-67.1*	?	10.2%	-4.4%
CC(=O)O[C@H]1C2OC(=O)C(C)=C2[C@@H]2OC(=O)[C@]3(CCC4OC41C)OC23 (some centres undefined)	3.1%	-3.8%	-0.5	-0.3	7.08µM*	-0.3%
Cc1ccccc1/C=N/N1C(=O)CSC1=S	10.1%	/	/	-23.2	-9.1%	8.1%
CC1=C(C(=O)Nc2ccccc2)C(c2ccc[nH]2)n2ncnc2N1 (centres undefined)	-4.8%	1.58µM*	/	/	/	?
CN[C@H]1CCc2cc(OC)c(OC)c(OC)c2-c2ccc(N(C)CC(OC)OC)c(=O)cc21	11.9%	/	/	-4.8	3.55µM*	3.5%
O=C(CC1SC(N2CCCC2)=NC1=O)Nc1ccc(C(=O)NCc2ccc(F)cc2)cc1 (centres undefined)	-29.4%	2.2%	-11.0	7.5	2.8%	0.1%
CSc1ncccc1C(=O)NC(C)CCc1ccccc1 (centres undefined)	2.0%	/	/	-5.7	-10.6%	-3.2%
Fc1cccc(F)c1/C=N/NC(=S)Nc1cccnc1	0.2%	-16.9%	-3.7	-1.9	-4.7%	-1.6%
